The supplement of paper PMC7366291
Where a name gives a salt, the structure may show the parent alone. ± gives the standard deviation or the standard deviation of the averaged measurements.

Columns and labels:
Conditions in all cases: 25 µM; exposure: 24-48 hpf
[1] = test system: Danio rerio Tg(wt1b:EGFP) embryo, pronephros; experiment: glomerular separation, fold change vs DMSO control; higher = glomeruli further apart (abnormal)
Method in brief: (§1)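 Each feature value is a fold change relative to the mean of same-day DMSO-treated embryos. Embryos of the Tg(wt1b:EGFP) zebrafish line, dechorionated, received 25 μM compound in 0.5% DMSO from 24 to 48 hpf at 28.5°C, in HEPES-buffered E3 with 0.003% PTU. Distances and angles were computed by a Fiji macro from 16 manually set reference points on maximum projections of dorsal pronephros images, and values beyond 2 SD of the feature mean were removed.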

[2] = test system: Danio rerio Tg(wt1b:EGFP) embryo, pronephros; experiment: glomerular width (mean of left and right), fold change vs DMSO control; higher = wider glomerulus
Method in brief: as §1

[3] = test system: Danio rerio Tg(wt1b:EGFP) embryo, pronephros; experiment: fraction of imaged embryos annotated as normal kidney; higher = less nephrotoxic; extreme values may be limits of the assay
Method in brief: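 Tricaine-anaesthetised Tg(wt1b:EGFP) zebrafish larvae were oriented dorsally in agarose-filled 96-well plates, and their pronephroi were recorded by widefield fluorescence at 470 nm in 10 z-slices. Before this, the dechorionated embryos had been exposed in 12-well plates to 25 μM compound in 0.5% DMSO and 5 mM HEPES-buffered E3 with 0.003% PTU, from 24 to 48 hpf at 28.5°C. Maximum projections were annotated manually for each embryo, and the read-out is the fraction per treatment classed as normal kidney.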

[4] = test system: Danio rerio Tg(wt1b:EGFP) embryo, pronephros; experiment: pronephric angle neck segment to proximal convoluted tubule (mean of left and right), fold change vs DMSO control; higher = larger pronephric angle
Method in brief: as §1

SMILES | glomerular separation [1] | glomerular width [2] | fraction of imaged embryos annotated as normal kidney [3] | pronephric angle neck segment [4]
O=C(O)CN(CCN(CC(=O)O)CC(=O)O)CCN(CC(=O)O)CC(=O)O [Pentetic acid] | 1.23 ± 0.47 | 0.98 ± 0.017 | 0.917 | 0.9888 ± 0.0057
CCN(CC)C(=S)SSC(=S)N(CC)CC [Disulfiram] | 3.4 ± 1.9 | 0.458 ± 0.05 | 0 | 1.7 ± 0.043
CS(=O)(=O)c1ccc([C@@H](O)[C@@H](CO)NC(=O)C(Cl)Cl)cc1 [Thiamphenicol] | 0.938 ± 0.22 | 1.03 ± 0.024 | 1 | 0.978 ± 0.025
CCOC(=O)c1ccc(N)cc1 [Benzocaine] | 1.45 ± 0.34 | 0.901 ± 0.021 | 0.833 | 1.02 ± 0.016
CNC(=O)c1c(I)c(C(=O)NCC(=O)Nc2c(I)c(C(=O)O)c(I)c(C(=O)NCCO)c2I)c(I)c(N(C)C(C)=O)c1I [Ioxaglic acid] | 0.975 ± 0.39 | 1.03 ± 0.037 | 0.818 | 0.982 ± 0.035
CC(=O)O[C@]1(C(C)=O)CC[C@H]2[C@@H]3C=C(Cl)C4=CC(=O)CC[C@]4(C)[C@H]3CC[C@@]21C [Chlormadinone acetate] | 1.26 ± 0.62 | 0.909 ± 0.053 | 0.636 | 1.17 ± 0.093
C=CCc1ccccc1OCC(O)CNC(C)C (centres undefined) [Alprenolol hydrochloride] | 0.823 ± 0.28 | 1 ± 0.074 | 0.833 | 1.07 ± 0.015
OC(CCN1CCCCC1)(c1ccccc1)c1ccccc1 [Pridinol methanesulfonate salt] | 0.797 ± 0.22 | 1.02 ± 0.06 | 1 | 0.986 ± 0.089
CC[C@H](c1ccc(O)cc1)[C@@H](CC)c1ccc(O)cc1 [Hexestrol] | 1.04 ± 0.38 | 0.94 ± 0.029 | 0.25 | 1.22 ± 0.08
COc1nc(N)nc2c1ncn2[C@@H]1O[C@H](CO)[C@@H](O)[C@@H]1O [Nelarabine] | 0.929 ± 0.39 | 0.992 ± 0.058 | 0.727 | 0.984 ± 0.073
CO[C@@]1(NC(=O)C(C(=O)O)c2ccc(O)cc2)C(=O)N2C(C(=O)O)=C(CSc3nnnn3C)CO[C@@H]21 (some centres undefined) [Moxalactam disodium salt] | 0.871 ± 0.28 | 1.04 ± 0.014 | 0.917 | 0.984 ± 0.067
C[C@@H]1C[C@H]2[C@@H]3C[C@H](F)C4=CC(=O)C=C[C@]4(C)[C@@]3(F)[C@@H](O)C[C@]2(C)[C@@]1(O)C(=O)CO [Flumethasone] | 0.902 ± 0.3 | 1.28 ± 0.012 | 0.417 | 0.977 ± 0.049
C=CC1=C(C(=O)O)N2C(=O)[C@@H](NC(=O)/C(=N\OCC(=O)O)c3csc(N)n3)[C@H]2SC1 [Cefixime] | 1.32 ± 0.59 | 1 ± 0.014 | 0.75 | 1.07 ± 0.1
N[C@@H](C(=O)N[C@@H]1C(=O)N2C(C(=O)O)=C(Cl)CS[C@H]12)c1ccccc1 [Cefaclor hydrate] | 1 ± 0.21 | 0.95 ± 0.093 | 0.833 | 1.01 ± 0.028
CSc1ccc2c(c1)C(N1CCN(C)CC1)Cc1ccccc1S2 (centres undefined) [Methiothepin maleate] | 1.06 ± 0.38 | 1.01 ± 0.045 | 0.833 | 0.976 ± 0.034
COC(=O)[C@@H]1[C@H]2C[C@H]3c4[nH]c5ccccc5c4CCN3C[C@@H]2CC[C@@H]1O [Yohimbine hydrochloride] | 1.24 ± 0.41 | 1.08 ± 0.069 | 0.727 | 0.985 ± 0.082
C#Cc1cccc(Nc2ncnc3cc(OCCOC)c(OCCOC)cc23)c1 [Erlotinib] | 0.768 ± 0.23 | 1.05 ± 0.03 | 0.833 | 0.994 ± 0.031
C=C1C[C@H]2[C@@H]3C=C(C)C4=CC(=O)CC[C@]4(C)[C@H]3CC[C@]2(C)[C@@]1(OC(C)=O)C(C)=O [Melengestrol acetate] | 0.846 ± 0.24 | 1.07 ± 0.039 | 0.917 | 1.02 ± 0.066
CCOC(=O)/C=C(C)/C=C/C=C(C)/C=C/c1c(C)cc(OC)c(C)c1C [Etretinate] | 0.794 ± 0.27 | 0.831 ± 0.034 | 1 | 1.093 ± 0.01
Nc1ccc(S(=O)(=O)Nc2ncccn2)cc1 [Sulfadiazine] | 0.947 ± 0.41 | 1.03 ± 0.031 | 0.917 | 0.9587 ± 0.0092
c1cnc(N2CCN(Cc3ccc4c(c3)OCO4)CC2)nc1 [Piribedil hydrochloride] | 1.01 ± 0.4 | 0.962 ± 0.028 | 0.833 | 1.01 ± 0.055
CCC(=O)[C@@]1(C)[C@H](C)C[C@H]2[C@@H]3CCC4=CC(=O)C=C[C@]4(C)[C@H]3[C@@H](O)C[C@@]21C [Rimexolone] | 1.28 ± 0.36 | 1.02 ± 0.017 | 0.333 | 0.965 ± 0.031
C/C(=C(\CCOP(=O)(O)O)SC(=O)c1ccccc1)N(C=O)Cc1cnc(C)nc1N [Benfotiamine] | 1.54 ± 0.89 | 0.995 ± 0.021 | 0.75 | 0.949 ± 0.013
COc1cc2nc(N3CCN(C(=O)C4CCCO4)CC3)nc(N)c2cc1OC (centres undefined) [Terazosin hydrochloride] | 0.764 ± 0.26 | 1.04 ± 0.027 | 0.833 | 0.9878 ± 0.0069
COC(=O)C1=C(C)NC(C)=C(C(=O)OC2CCCN(Cc3ccccc3)C2)C1c1cccc([N+](=O)[O-])c1 (centres undefined) [Benidipine hydrochloride] | 4.55 ± 0.53 | 0.7 ± 0.061 | 0 | 0.99 ± 0.056
N[C@@H]1CCCCN(c2c(F)cc3c(=O)c(C(=O)O)cn(C4CC4)c3c2Cl)C1 [Besifloxacin hydrochloride] | 0.997 ± 0.35 | 1.02 ± 0.033 | 0.833 | 1.02 ± 0.018
